Out of some 3,400 compounds screened, about 840 (25%) were called active. About 11% were inconclusive and are not listed.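 How the source made its calls: active means fitted half-maximal concentration of signal decrease at or below twice the sample's top tested concentration; inconclusive means flat curve between -70 and -30 percent, or poor fit; inactive means flat within 30 percent, signal rise, or potency above limit.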 The list is a sample of the results. Potency and affinity values are given separately.
Assay: inhibitors of Toxoplasma growth in IFN-γ-primed HeLa – cell-based, ME49Luc, luciferase, 72 h, dose response (AID 1259418)
Details: T. gondii ME49Luc in IFN-y HeLa, active compounds read low, -100% = high-dose IFN-γ control wells; at 19.5 µM unless noted

SMILES | max activity
COc1cccc(C(=O)Nc2ccc(-c3nc(-c4cc(C)ccc4C)co3)cc2)c1 | 7.15% [at 0.16 µM] (inactive)
Cc1nnc(N2C[C@@H](Oc3ncccc3F)[C@@H]3OCCC[C@@H]32)s1 | 9.8% (inactive)
COc1cccc(-c2nc3c(s2)CN(S(=O)(=O)c2ccc(C)c(C)c2)CC3)c1 | -17.2% [at 10 µM] (inactive)
COc1ccc(-c2nc3c(s2)CN(S(=O)(=O)c2ccc(C)cc2)CC3)cc1 | 9.64% [at 10 µM] (inactive)
COc1ccc(-c2nc3c(s2)CN(S(=O)(=O)c2ccc(OC)cc2)CC3)cc1 | 12.4% (inactive)
COc1ccc(S(=O)(=O)N2CCc3nc(-c4ccc(C)cc4)sc3C2)cc1 | -4.65% [at 2.6 µM] (inactive)
Cc1ccc(C)c(-c2coc(-c3ccc(NC(=O)COc4ccc(F)cc4)cc3)n2)c1 | 15.1% (inactive)
N#Cc1ccc(S(=O)(=O)N2CCC(N3CCOCC3)CC2)cc1 | -17.4% [at 0.35 µM] (inactive)
CCc1ccccc1NC(=O)CN1CCC2(CC1)N=C(c1ccc(Cl)cc1)C(=O)N2 | 13% (inactive)
Cc1nc(-c2ccc(F)cc2)sc1-c1ccc(SCc2ccc(C(F)(F)F)cc2)nn1 | 6.62% [at 0.68 µM] (inactive)
COc1ccccc1NC(=O)CN1CCC2(CC1)N=C(c1ccc(F)cc1)C(=O)N2 | 11.3% (inactive)
Cc1ccc(N(Cc2nc(-c3ccc(OC(C)C)cc3)oc2C)S(=O)(=O)c2cccs2)cc1 | -11.4% [at 0.68 µM] (inactive)
Cc1oc(-c2ccccc2)nc1CN(c1ccccc1)S(=O)(=O)c1cccs1 | 8.04% [at 0.68 µM] (inactive)
Cc1ccc(-c2nc(CN(c3ccc(C)cc3)S(=O)(=O)c3cccs3)c(C)o2)cc1 | 12.6% [at 0.16 µM] (inactive)
COc1ccccc1-c1nc(CSc2nc3c(c(=O)[nH]2)CN(Cc2ccc(F)cc2)CC3)c(C)o1 | 38.6% [at 5 µM] (inactive)
Cc1ccc2c(c1C)-n1cccc1C1(CCN(C(=O)c3cccc(N(C)C)c3)CC1)N2 | -17.3% [at 0.35 µM] (inactive)
COCCC(=O)N1C[C@H](OCc2ccccn2)[C@@H]2COC[C@@H]21 | 46.2% (inactive)
COc1ccc(CCC(=O)N2CCC[C@@H]2C(=O)NCCc2csc(-c3ccccc3)n2)cc1 | 15.9% [at 2.6 µM] (inactive)
COCCN1CCc2nc(SCc3nc(-c4ccc(C)cc4)oc3C)[nH]c(=O)c2C1 | -13.7% [at 2.6 µM] (inactive)
COc1ccc(-c2nc(Cn3nnc(-c4nc(-c5cccc(C(F)(F)F)c5)no4)c3C)c(C)o2)cc1 | -6.58% [at 5 µM] (inactive)
CCOc1ccc(NC(=O)Nc2ccc(-c3nc(-c4cccc(Br)c4)co3)cc2)cc1 | 4.75% [at 10 µM] (inactive)
COc1ccc(-c2nc(Nc3cc(F)ccc3F)c3ccccc3n2)cc1 | 38% (inactive)
COc1cccc(-c2nc3c(s2)CN(S(=O)(=O)c2ccc(F)cc2)CC3)c1 | 19.6% (inactive)
COc1ccc(-c2nc3c(s2)CN(S(=O)(=O)c2ccc(CC(C)C)cc2)CC3)cc1 | -5.7% [at 10 µM] (inactive)

SMILES | max activity
CCOC(=O)C1CCC(CNC(=O)Nc2ccc(-c3nc(-c4cc(C)ccc4C)co3)cc2)CC1 (configuration not stated) | 10.8% [at 0.16 µM] (inactive)
Cc1cc(C2CCCN2C(=O)Cn2nc(C(F)(F)F)cc2C)on1 (configuration not stated) | 9.62% [at 0.16 µM] (inactive)
Cc1ccc(-c2coc(-c3ccc(NC(=O)NC4CCCC4)cc3)n2)c(C)c1 | 13.7% (inactive)
Cc1nc(OCC(=O)Nc2ccccc2F)c2ccccc2n1 | 19.1% [at 0.16 µM] (inactive)
COCCN1CCc2nc(SCc3nc(-c4cccc(C)c4)oc3C)[nH]c(=O)c2C1 | 12% [at 0.16 µM] (inactive)
Cc1ccc(C)c(NC(=O)CN2CCC3(CC2)N=C(c2cccc(F)c2)C(=O)N3)c1 | -32.1% (inactive)
CCN1CCn2c(-c3cccc(F)c3)cnc2C12CCN(c1ncccn1)CC2 | 40.4% (inactive)
COc1ccc(-c2nc(NC(C)c3ccccc3)c3ccccc3n2)cc1 (configuration not stated) | 18.4% [at 5 µM] (inactive)
COc1ccc(C(=O)N2CCC3(CC2)Nc2ccc(C)c(C)c2-n2cccc23)c(OC)c1 | -29.7% [at 0.16 µM] (inactive)
Cc1ccc(C)c(-c2coc(-c3ccc(NC(=O)c4ccc(Br)o4)cc3)n2)c1 | 9.77% [at 10 µM] (inactive)
O=C(NCc1ccc(F)cc1F)c1cc(-c2cnc(N3CCCC3)nc2)cn1CC1CC1 | -11.3% [at 0.038 µM] (inactive)
COCCN1CCc2c(cnc(-c3cccnc3)c2C(=O)O)C1 | 17.7% [at 2.6 µM] (inactive)
COc1ncccc1NC(=O)c1cc(-c2cnc(N3CCCC3)nc2)cn1CC1CC1 | 6% (inactive)
CN1C(=O)CCc2cc(NC(=O)c3cccnc3)ccc21 | -16.3% [at 0.16 µM] (inactive)
COC(=O)[C@@H]1C[C@@H](N(C)C)CN1S(=O)(=O)c1c(C)ccc2nsnc12 | 25.5% (inactive)
Cc1ccc(-c2coc(-c3ccc(NC(=O)COc4ccc(F)cc4)cc3)n2)cc1 | -52.1% [at 0.68 µM] (inactive)
O=C(NCc1ccc(F)cc1)Nc1ccc(-c2nc(-c3ccccc3)co2)cc1 | 16.3% [at 1.35 µM] (inactive)
CCOC(=O)C1CCN(C(=O)c2ccc(-c3csc(C4CC4)n3)cc2)CC1 | 40.1% (inactive)
COc1ccc(C(=O)N2CCC(C(=O)NCCc3csc(-c4ccccc4)n3)CC2)cc1 | 12.2% [at 0.16 µM] (inactive)
COc1cccc(C(=O)N2CCC(C(=O)NCCc3csc(-c4ccccc4)n3)CC2)c1 | -23.1% (inactive)
COc1ccc(-c2nc(N3CCN(c4cccc(C)c4)C(C)C3)c3ccccc3n2)cc1 (configuration not stated) | 60.7% (inactive)
Cc1ccc(-c2nc(Cn3nnc(-c4nc(-c5ccc(C(F)(F)F)cc5)no4)c3C)c(C)o2)cc1 | 11.8% [at 0.35 µM] (inactive)
CCc1nc(OCC(=O)Nc2ccccc2C)c2ccccc2n1 | 13% [at 0.16 µM] (inactive)
